# Experimental data reported in PubChem BioAssay (NCI).
# Compounds without any hit were thinned out: in the full panel of roughly 83,000, 20% have a hit.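 Percent growth is the endpoint: 0 to 100 indicates growth inhibition (40 means 60% inhibition), 0 means no net growth, and negative values indicate cell death.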 Unmarked numbers belong to inactive results. Calls of active or inactive are those of the source. How the source made its calls: active means growth percent below 10; inactive means the rest.
# How the values were obtained:
# Test in all cases: NCI-60 one-dose screen, 48 h (100 = growth as untreated, 0 = no growth, -100 = all killed)
# Settings in all cases: 10 µM unless noted
# [1] = test system: DU-145 prostate
# [2] = test system: K-562 leukemia
# [3] = test system: MALME-3M melanoma
# [4] = test system: MDA-MB-231 breast
# [5] = test system: RXF 393 renal
# [6] = test system: SF-268 CNS
# [7] = test system: SF-295 CNS
# [8] = test system: SF-539 CNS
# [9] = test system: UACC-257 melanoma
# [10] = test system: M14 melanoma
Compound,growth [1],growth [2],growth [3],growth [4],growth [5],growth [6],growth [7],growth [8],growth [9],growth [10]
Cc1nc2cc(O)c(O)cc2cc1Oc1ccc(NC(=O)Nc2ccc(Cl)c(Cl)c2)cc1,60.3%,53.9%,85.2%,45%,20.4%,65.5%,95.9%,56.9%,88.5%,80.7%
COc1ccc(-c2n[nH]c(=O)c3nc(NC(=S)Nc4ccc(Oc5ccccc5)cc4)sc23)cc1,102%,89.3%,110%,84%,104%,102%,102%,105%,79.7%,88.9%
COc1ccc(C(=O)N2c3ccccc3Sc3ccccc32)c(C(F)(F)F)c1,14.2%,-7.9% (active),59.7%,23.9%,15.4%,35.2%,5.14% (active),-10.1% (active),61.5%,2.2% (active)
NS(=O)(=O)c1ccc(-c2cc(-c3nnc(SCC(=O)Nc4ccc(C(=O)/C=C/c5ccc(Cl)cc5)cc4)n3-c3ccccc3)c3ccccc3n2)cc1,95.7%,84.4%,101%,90.8%,93%,74.8%,101%,92.3%,104%,97.7%
O=C1/C(=C/c2ccccc2F)CN(C(=O)C(Cl)Cl)C/C1=C\c1ccccc1F,-63.4% (active),-2.29% (active),-47% (active),-49.1% (active),-76.3% (active),-0.301% (active),-46.2% (active),-85.9% (active),-17.5% (active),-43.7% (active)
Cn1ccc(=O)nc1,8.53% (active),91.9%,111%,91.9%,92.6%,86.1%,82.9%,99.9%,88.3%,102%
COC(=O)CCC/C=C\C[C@H]1C=CC(=O)/C1=C/C[C@@H](O)C/C=C\CC(F)(F)F,24.9%,6.69% (active),10.2%,8.26% (active),-5.41% (active),17.6%,-1.18% (active),17.8%,-15.6% (active),-16.8% (active)
O=C(O)/C=C/C(=O)Nc1cccc(Cn2nnc3cc(Cl)c(Cl)cc32)c1,119%,91.3%,97.5%,106%,93.2%,98.5%,97%,101%,97.1%,102%
C=C(CNCCO)[C@@H]1CC[C@]2(CO)CC[C@]3(C)[C@H](CC[C@@H]4[C@@]5(C)CCC(N)C(C)(C)[C@@H]5CC[C@]43C)[C@@H]12 (stereo not given in full),53%,-43.3% (active),-75.1% (active),2.59% (active),50.4%,33.1%,46.5%,-6.75% (active),-81.5% (active),-70.2% (active)
CN(C)CCCC1(c2ccc(F)cc2)OCc2cc(-c3ccc4cc[nH]c4c3)ccc21 (stereo not given),35.7%,-20.1% (active),11%,16%,45.8%,54%,74.5%,67.8%,79.1%,-56.8% (active)
CN1CCN(c2ccc3nc4c(nc3c2C(F)(F)F)C(=O)c2ncccc2C4=O)CC1,-85.7% (active),-6.72% (active),-99.2% (active),-5.99% (active),38.4%,1.96% (active),-61.6% (active),-52.4% (active),-82.3% (active),-89.6% (active)
O=C(CC(=O)Nc1cccc(C(=O)O)c1)Nc1cccc(C(=O)O)c1,121%,111%,104%,104%,111%,104%,106%,90.5%,97.7%,96.6%
COC(=O)c1c2c(c(C)[n+]([O-])c1C)C(=O)C(NCc1ccc(OC)cc1)=CC2=O,43.9%,11.4%,-92.8% (active),5.7% (active),47.3%,22.5%,66.6%,10.4%,-47.5% (active),13.3%
Cc1ccc2nc(/C(C#N)=C(/CCCO)NC(Cc3ccccc3)C(=O)OCc3ccccc3)[nH]c(=O)c2c1 (stereo not given),98.4%,119%,126%,113%,127%,102%,98.7%,65.1%,121%,98.4%
C/C=C(\C)C(=O)N[C@H]1C(O)C[C@]2(C)C3CC[C@@]4(C)C(CC[C@@H]4C(C)N(C)C)C3CCC2C1O (stereo not given in full),74.6%,0.455% (active),17.1%,65.2%,81%,13.6%,105%,7.02% (active),14.6%,-14.1% (active)
CC1(C)CC(=O)c2c(nn(-c3ccc(Br)cc3)c2-c2cn(-c3ccccc3)nc2-c2cccnc2)C1,111%,84.4%,101%,89.7%,96.1%,97.8%,92.1%,105%,111%,98.6%
CS(=O)(=O)c1nnc(-c2ccccc2)s1,88%,78.4%,88.1%,101%,110%,94.8%,106%,106%,91%,74%
CC1(C)OB(O)c2cc(-c3nc4ccc5[nH]ncc5c4c4c3CCCC4)ccc21,54.8%,44.5%,60.5%,47.9%,35.3%,57.4%,63.1%,73.6%,77.5%,52%
CCc1ccc(CCC(=O)Nc2ncc(Cc3ccccc3)s2)o1,26.7%,11.8%,65.2%,52.5%,2.15% (active),61.1%,15.1%,-10.1% (active),58.9%,10.5%
COc1ccc(-c2nc(/C=C3\C(=O)N(C)c4ccccc43)c3ccccn23)cc1,93%,95.9%,72.5%,85.2%,67.4%,66%,83.2%,72.7%,86%,99.1%
CC(=O)ON1CCCC(P(=O)(OCCSC(=O)C(C)(C)C)OCCSC(=O)C(C)(C)C)C1=O (stereo not given),42.5%,19.4%,17.1%,25.1%,-26.7% (active),19.2%,55.5%,57.6%,54.2%,34.3%
CC1(C)CC[C@]23CC[C@]4(C)[C@H](CC[C@@H]5[C@@]6(C)C/C(=C/c7ccncc7)C(=O)C(C)(C)[C@@H]6CC[C@]54C)[C@H]2[C@H]1OC3,82.1%,69.9%,87.9%,65.5%,88.4%,78.1%,90.9%,58.7%,85.5%,96.6%
Cc1ccnc(Nc2ccc([N+](=O)[O-])c(NCCN3CCOCC3)n2)c1,10.1%,6.76% (active),89.3%,42.4%,70.4%,31.9%,35.8%,6.71% (active),86.2%,24.1%
Cc1cccc[n+]1C1c2ccccc2-c2ccccc21,110%,86.6%,99.3%,98.5%,102%,94.4%,99.1%,92.7%,90.3%,93.7%
COc1cc(NC(=O)c2cncnc2Nc2ccc3c(ccn3Cc3ccccn3)c2)cc(OC)c1,65.4%,17.1%,44.7%,50.6%,42%,63.1%,35%,48.2%,68%,36.5%
O=C(NC(Cc1nnc2n(Cc3ccccc3)c(=O)c3c4c(sc3n12)CCCC4)c1ccccc1)c1ccccc1 (stereo not given),115%,91%,103%,94%,79.4%,89.5%,108%,111%,101%,86.9%
